# Data published in the antibiotic and cytotoxicity screens of Wong et al. (2023).
# In all, about 39,000 compounds went through this assay and about 3,300 (8.5%) were called active. This excerpt belongs to a sample that is enriched for actives.
# Test system: HepG2
# Assay: cytotoxicity call (relative viability < 0.9)
# Conditions: 10 µM
row,Structure (SMILES),cytotoxicity call
1,COc1cccc(S(=O)(=O)Nc2ccc3c(c2)[C@H]2C[C@H](CC(=O)NCc4ccccc4F)O[C@@H](CO)[C@H]2O3)c1,inactive
2,COc1ccc(S(=O)(=O)N(C)C[C@@H]2OCCCC[C@@H](C)Oc3ccc(NC(=O)Nc4ccc(C(F)(F)F)cc4)cc3C(=O)N([C@H](C)CO)C[C@H]2C)cc1,inactive
3,Cc1ccc(S(=O)(=O)Nc2ccc3c(c2)C(=O)N([C@@H](C)CO)C[C@@H](C)[C@@H](CN(C)C(=O)Nc2ccc4c(c2)OCO4)OCCCC[C@H](C)O3)cc1,inactive
4,COCC#Cc1ccc([C@H]2[C@@H](CO)N3C(=O)CN(C(=O)C4CCOCC4)C[C@H]23)cc1,inactive
5,C[C@H](CO)N1C[C@H](C)[C@@H](CN(C)Cc2ccc(Oc3ccccc3)cc2)Oc2ccc(NS(=O)(=O)c3ccc(F)cc3)cc2CC1=O,inactive
6,CC(C)=CCCC(C)(O)C1CC=C(C)CC1 (configuration not stated),active
7,C[C@H]1CN([C@@H](C)CO)C(=O)c2cc(-c3cccnc3)cnc2O[C@H]1CN(C)Cc1ccc(-c2ccccc2)cc1,inactive
8,Cc1cc(C(=O)Nc2cccc3c2O[C@H](CN(C)C(=O)NC(C)C)[C@H](C)CN([C@H](C)CO)C3=O)n(C)n1,inactive
9,CC(C)NC(=O)Nc1cccc2c1O[C@H](CN(C)Cc1ccc3c(c1)OCO3)[C@H](C)CN([C@@H](C)CO)C2=O,inactive
10,C[C@@H](O)[C@H](N)C(=O)N[C@@H](CCCCN)C(=O)N1CCC[C@H]1C(=O)N[C@@H](CCCNC(=N)N)C(=O)O,inactive
11,COc1cccc(S(=O)(=O)N(C)C[C@H]2Oc3ncc(C#CCC(C)C)cc3C(=O)N([C@H](C)CO)C[C@H]2C)c1,inactive
12,c1ccc(-c2cc(-c3nc4ccccc4[nH]3)c3ccccc3n2)cc1,inactive
13,COc1ccc2c3c(n(c2c1)C)[C@@H](CO)N(C[C@]13CCN(CC1)Cc1ccccc1F)C(=O)Nc1ccc(cc1)F,active
14,O=C(NO)c1ccc(C(=O)N/N=C/c2ccc(B(O)O)cc2)cc1,inactive
15,COc1ccc(S(=O)(=O)Nc2ccc3c(c2)C(=O)N([C@H](C)CO)C[C@H](C)[C@@H](CN(C)C(=O)CCC(F)(F)F)OCCCC[C@H](C)O3)cc1,inactive
16,C[C@@H]1CN([C@@H](C)CO)S(=O)(=O)c2ccc(-c3cccc(C#N)c3)cc2O[C@@H]1CN(C)C(=O)c1cccnc1,inactive
17,CN(C)Cc1cn(CC[C@H]2CC[C@@H](NC(=O)Cc3cccnc3)[C@@H](CO)O2)nn1,inactive
18,C[C@@H]1CN([C@@H](C)CO)C(=O)c2cc(NS(=O)(=O)c3cccs3)ccc2O[C@@H]1CN(C)Cc1ccc(-c2ccccc2)cc1,inactive
19,C[C@@H]1CCCCO[C@H](CN(C)C(=O)CCCN(C)C)[C@H](C)CN([C@@H](C)CO)C(=O)c2cc(NC(=O)Nc3ccc(C(F)(F)F)cc3)ccc2O1,inactive

row,Structure (SMILES),cytotoxicity call
1,C[C@@H]1CCCCO[C@H](CN(C)CC2CC2)[C@H](C)CN([C@@H](C)CO)C(=O)c2cc(NS(=O)(=O)c3cn(C)cn3)ccc2O1,inactive
2,C[C@@H]1CN([C@H](C)CO)C(=O)Cc2cc(NS(=O)(=O)c3ccc(Cl)cc3)ccc2O[C@@H]1CN(C)C,inactive
3,C[C@H](CO)N1C[C@H](C)[C@H](CN(C)C(=O)Nc2ccc3c(c2)OCO3)Oc2ccc(NC(=O)CCN3CCOCC3)cc2C1=O,inactive
4,CN(C)CCCNC(=O)[C@H]1[C@H](CO)[C@H]2Cn3c(ccc(-c4cccc(C(=O)N(C)C)c4)c3=O)[C@@H]1N2,inactive
5,Clc1ccc2c(c1)[C@H]1C=CC[C@@H]1[C@@H](c1ccccc1)N2,inactive
6,C[C@H](CO)N1C[C@H](C)[C@H](CN(C)C(=O)Nc2ccccc2)Oc2ccc(NC(=O)Nc3ccc(C(F)(F)F)cc3)cc2C1=O,active
7,C[C@@H]1CN([C@@H](C)CO)C(=O)c2cc(N(C)C)ccc2O[C@@H](C)CCCCO[C@@H]1CN(C)S(=O)(=O)c1cn(C)cn1,inactive
8,COc1cc2c(cc1OC)-c1cc3ccc(OC)c(OC)c3c[n+]1CC2.[Cl-],inactive
9,NC[C@@H]1CC(=O)N(c2ccccc2)C1,active
10,CC(=O)N[C@@H](Cc1ccccc1)C(=O)O,inactive
11,Cc1noc(C)c1NC(=O)N(C)C[C@@H]1OCCCC[C@H](C)Oc2ccc(NC(=O)Nc3ccc4c(c3)OCO4)cc2C(=O)N([C@H](C)CO)C[C@@H]1C,inactive
12,C[C@@H]1CCCCO[C@@H](CN(C)C(=O)NC2CCCCC2)[C@H](C)CN([C@@H](C)CO)C(=O)c2cc(NC(=O)NC3CCCCC3)ccc2O1,inactive
13,CC(=O)N(C)C1(c2ccccc2)CCN(CCC[C@]2(c3ccc(Cl)c(Cl)c3)CCCN(C(=O)c3ccccc3)C2)CC1,active
14,COc1cccc(C(=O)Nc2ccc3c(c2)C(=O)N(C)[C@H]2CC[C@@H](CC(=O)NCCCN4CCOCC4)O[C@@H]2CO3)c1,inactive
15,Cc1ccc(S(=O)(=O)N(C)C[C@@H]2OCCCC[C@@H](C)Oc3ccc(NC(=O)Nc4ccccc4)cc3C(=O)N([C@@H](C)CO)C[C@H]2C)cc1,active
16,C[C@@H]1CN([C@@H](C)CO)C(=O)c2c(c3ccccc3n2C)-c2ccccc2CO[C@H]1CN(C)C(=O)CCC(F)(F)F,inactive
17,C[C@@H]1CCCCO[C@@H](CN(C)C(=O)Nc2ccccc2)[C@H](C)CN([C@H](C)CO)C(=O)c2cc(NC(=O)Nc3ccc(C(F)(F)F)cc3)ccc2O1,inactive
18,CNC(=O)CN1CCO[C@H]2CN(C(=O)C(C)C)C[C@@H]21,inactive
